Several values for one entry are separate records, joined by “and”; a condition that tells them apart may be missing. Equal entries are not always repeated. Results filed as inconclusive are left out. Some structures have more than one record in an assay (separate samples or runs), and their calls can disagree. Activity calls are given as the source filed them. Unless noted, calls follow the shape of the dose curve; as a rule, active = well fitted curve in the direction sought with a large enough effect in the repeat runs; inconclusive = weak or mixed curves; inactive = no such curve, though single readings can be large; an effect the other way counts as inactive or inconclusive.
Assays:
[1] = qHTS assay to identify small molecule antagonists of the TGF-beta/Smad signaling pathway - cell viability counter screen (AID 1346824); also: nearly all actives have a fitted effect of over 50% in size; also: potency is read from the fitted curve at half-maximal effect
How it was run: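 SBE-bla HEK 293T cells were plated overnight at 37 C, then given compounds in DMSO plus TGF-beta1 (added as 0.25 ng/mL solution) for 5 hr. After the bla read, CellTiter-Glo was added to the same wells and luminescence read after 30 min at room temperature.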

[2] = qHTS assay to identify small molecule agonists of the TGF-beta/Smad signaling pathway - cell viability counter screen (AID 1346829); also: nearly all actives have a fitted effect of over 45% in size; also: potency is read from the fitted curve at half-maximal effect
How it was run: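 HEK 293T SBE-bla line, 5 hr compound exposure at 37 C, multiplexed CellTiter-Glo viability read by luminescence.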

[3] = qHTS assay to identify small molecule agonists of the TGF-beta/Smad signaling pathway (AID 1346859; active = well fitted activation curve with a large enough effect in the signal ratio in the repeat runs, not every such curve was filed as active; the % refers to the signal ratio; also: series mostly up to about 77 µM)
How it was run: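 Smad-responsive beta-lactamase reporter cells (HEK 293T) received compounds from DMSO stocks after overnight attachment, were incubated 5 hr, then treated 2 hr with FRET substrate before dual-emission fluorescence measurement (405 nm excitation).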

[4] = target: Thyrotropin-releasing hormone receptor (Homo sapiens) (UniProt P34981); test: qHTS assay to identify small molecule antagonists of the thyrotropin-releasing hormone receptor (TRHR) signaling pathway (AID 1346877; active = well fitted inhibition curve with a large enough effect in the repeat runs, not every such curve was filed as active; also: series mostly up to about 51 µM)
Sequence of Thyrotropin-releasing hormone receptor (Homo sapiens) (P34981 whole entry, looked up): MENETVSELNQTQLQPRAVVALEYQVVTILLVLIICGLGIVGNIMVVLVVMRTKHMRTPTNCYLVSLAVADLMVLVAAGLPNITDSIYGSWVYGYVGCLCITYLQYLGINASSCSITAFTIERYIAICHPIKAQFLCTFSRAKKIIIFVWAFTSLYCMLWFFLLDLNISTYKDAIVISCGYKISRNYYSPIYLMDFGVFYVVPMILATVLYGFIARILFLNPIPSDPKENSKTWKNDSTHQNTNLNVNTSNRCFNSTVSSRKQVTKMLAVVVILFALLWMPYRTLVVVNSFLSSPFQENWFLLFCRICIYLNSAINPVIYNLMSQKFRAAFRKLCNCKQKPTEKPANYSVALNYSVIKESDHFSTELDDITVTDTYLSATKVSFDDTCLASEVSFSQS
How it was run: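 HEK293/TRHR cells, 18 h, 37 °C; Ca2+ dye 2 h; cpd 5 min RT; TRH 1 nM final; fluorescence read 3 min, 1 s intervals; 15 concs, triplicate.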

[5] = target: Thyrotropin-releasing hormone receptor (Homo sapiens) (UniProt P34981); test: qHTS assay to identify small molecule agonists of the thyrotropin-releasing hormone receptor (TRHR) signaling pathway (AID 1346891; calls by dose curve;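 also: HEK293 cells expressing TRHR with calcium dye readout; series mostly up to about 58 µM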)
How it was run: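 Agonist-mode calcium mobilisation screen: TRHR-transfected HEK293 cells cultured overnight (18 h), dye-loaded for 2 h at 37 °C, exposed to compounds, and monitored by fluorescence for 3 min.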

[6] = Human pregnane X receptor (PXR) small molecule agonists, qHTS cell viability counter screen (AID 1346977); also: nearly all actives have a fitted effect of over 50% in size; also: potency is read from the fitted curve at half-maximal effect
How it was run: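 Measures live-cell protease fluorescence (CellTiter-Fluor) in PXR-Luc HepG2 cells treated 24hr with compounds at 37C. Cells had 5hr to attach before pin transfer of DMSO solutions.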

[7] = Caspase-3/7 induction in CHO-K1 cells by small molecules, qHTS cell viability counter screen (AID 1346979); also: nearly all actives have a fitted effect of over 35% in size; also: potency is read from the fitted curve at half-maximal effect
How it was run: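 In the same wells as the caspase read, viability of compound-treated wild-type CHO-K1 cells was assessed using CellTiter-Fluor, added after 16hr at 37C and measured by fluorescence following 1hr further incubation.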

[8] = Caspase-3/7 induction in CHO-K1 cells by small molecules, qHTS assay (AID 1346980); also: nearly all actives have a fitted effect of over 15% in size; also: potency is read from the fitted curve at half-maximal effect
How it was run: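 Wild-type cells were seeded at 1,500 per well and settled 5 hr at 37 C, 5% CO2, then exposed to DMSO-dissolved compounds for 17 hr. Caspase-Glo 3/7 reagent was added, and luminescence was read after 30min at room temperature.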

[9] = Caspase-3/7 induction in HepG2 cells by small molecules, qHTS cell viability counter screen (AID 1346981); also: nearly all actives have a fitted effect of over 30% in size; also: potency is read from the fitted curve at half-maximal effect
How it was run: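 Fluorescence read-out of live-cell protease activity (CellTiter-Fluor) after 1 hr with reagent. This was measured in the same wells as the caspase-3/7 luminescence, on HepG2 cells exposed to DMSO-dissolved compounds for 16 hr at 37 C.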

[10] = target: Cytochrome P450 2D6 (Homo sapiens) (UniProt P10635); test: Cytochrome P450 Family 2 Subfamily D Member 6 (CYP2D6) small molecule antagonists: luciferase reporter qHTS assay (AID 1671196); also: potency is read from the fitted curve at half-maximal effect; nearly all actives have a fitted effect of over 50% in size
Sequence of Cytochrome P450 2D6 (Homo sapiens) (P10635 whole entry, looked up): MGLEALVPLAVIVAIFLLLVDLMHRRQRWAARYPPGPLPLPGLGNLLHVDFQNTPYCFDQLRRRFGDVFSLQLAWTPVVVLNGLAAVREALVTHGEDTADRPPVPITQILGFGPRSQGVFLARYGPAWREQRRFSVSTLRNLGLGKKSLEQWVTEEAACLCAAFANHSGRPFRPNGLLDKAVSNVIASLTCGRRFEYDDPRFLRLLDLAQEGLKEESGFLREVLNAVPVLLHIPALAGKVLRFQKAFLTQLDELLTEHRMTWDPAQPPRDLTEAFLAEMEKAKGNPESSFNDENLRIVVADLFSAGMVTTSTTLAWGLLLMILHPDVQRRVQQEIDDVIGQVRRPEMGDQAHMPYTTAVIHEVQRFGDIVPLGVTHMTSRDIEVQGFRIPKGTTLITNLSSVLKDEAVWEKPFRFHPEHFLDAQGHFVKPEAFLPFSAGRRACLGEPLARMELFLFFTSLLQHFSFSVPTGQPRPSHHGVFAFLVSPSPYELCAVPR
How it was run: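 Luminogenic proluciferin substrate, CYP2D6 enzyme; 10 min RT preincubation with compound, NADPH regeneration system added, 1 h RT. Stop/detection reagent, 20 min RT, luminescence read (RLU). Signal proportional to CYP activity.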

[11] = Caspase-3/7 induction in HepG2 cells by small molecules, qHTS assay (AID 1346978); also: nearly all actives have a fitted effect of over 15% in size
How it was run: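 Wild-type HepG2 cells (2,000/well) were settled 5 h at 37 C, 5% CO2, then exposed to compounds in DMSO for 17 h. Caspase-3/7 activity was read by luminescence 30 min after adding Caspase-Glo 3/7 reagent at room temperature.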

[12] = target: Nuclear receptor subfamily 1 group I member 2 (Homo sapiens) (UniProt O75469); test: Human pregnane X receptor (PXR) small molecule agonists, qHTS assay (AID 1346982); also: potency is read from the fitted curve at half-maximal effect; nearly all actives have a fitted effect of over 35% in size
Sequence of Nuclear receptor subfamily 1 group I member 2 (Homo sapiens) (O75469 whole entry, looked up): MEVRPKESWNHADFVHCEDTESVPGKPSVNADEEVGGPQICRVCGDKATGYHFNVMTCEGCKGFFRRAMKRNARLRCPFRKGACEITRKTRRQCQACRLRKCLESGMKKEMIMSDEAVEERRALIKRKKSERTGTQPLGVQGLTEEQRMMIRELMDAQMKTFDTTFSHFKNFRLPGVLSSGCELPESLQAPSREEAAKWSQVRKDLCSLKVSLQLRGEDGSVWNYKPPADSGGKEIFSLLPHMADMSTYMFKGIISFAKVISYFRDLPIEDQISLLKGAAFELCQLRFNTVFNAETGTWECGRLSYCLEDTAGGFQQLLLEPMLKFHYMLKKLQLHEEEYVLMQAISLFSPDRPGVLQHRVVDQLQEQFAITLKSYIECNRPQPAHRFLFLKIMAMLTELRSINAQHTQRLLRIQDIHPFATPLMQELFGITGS
How it was run: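 HepG2 PXR-Luc reporter line, 5% charcoal-stripped FBS; 5 hr pre-incubation, compound (DMSO) 24 hr at 37 C/5% CO2; ONE-Glo 30 min RT; luminescence read-out.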

[13] = qHTS assay to identify small molecule agonists of the progesterone receptor (PR) signaling pathway - cell viability counter screen (AID 1346799; calls by dose curve; also: nearly all actives have a fitted effect of over 45% in size; also: potency is read from the fitted curve at half-maximal effect)
How it was run: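 Counter screen for cytotoxicity: compound-treated PR-UAS-bla HEK293T cells (16 hr, 37C, 5% CO2) were assayed with CellTiter-Glo, luminescence measured after 30 min at room temperature.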

[14] = target: Cytochrome P450 2C19 (Homo sapiens) (UniProt P33261); test: Cytochrome P450 Family 2 Subfamily C Member 19 (CYP2C19) small molecule antagonists: luciferase reporter qHTS assay (AID 1671197); also: nearly all actives have a fitted effect of over 65% in size; also: potency is read from the fitted curve at half-maximal effect
Sequence of Cytochrome P450 2C19 (Homo sapiens) (P33261 whole entry, looked up): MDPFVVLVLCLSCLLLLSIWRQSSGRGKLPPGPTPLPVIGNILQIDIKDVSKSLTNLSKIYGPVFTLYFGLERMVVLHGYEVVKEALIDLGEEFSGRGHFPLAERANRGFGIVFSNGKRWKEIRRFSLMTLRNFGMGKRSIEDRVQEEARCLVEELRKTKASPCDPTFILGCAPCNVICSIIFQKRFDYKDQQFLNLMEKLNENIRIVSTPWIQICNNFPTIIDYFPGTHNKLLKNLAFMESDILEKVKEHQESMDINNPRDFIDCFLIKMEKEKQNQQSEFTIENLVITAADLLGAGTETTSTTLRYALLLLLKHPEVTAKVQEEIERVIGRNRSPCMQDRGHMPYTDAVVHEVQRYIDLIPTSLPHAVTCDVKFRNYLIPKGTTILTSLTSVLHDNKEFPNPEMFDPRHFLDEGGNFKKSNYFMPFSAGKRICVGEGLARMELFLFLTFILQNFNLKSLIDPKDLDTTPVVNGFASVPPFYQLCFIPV
How it was run: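 First, compounds are pinned into enzyme-substrate mix and held 10 min at room temperature. Second, NADPH regeneration solution is added and plates incubate 1 h at 37C. Third, detection reagent is added and luminescence read after 20 min.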

[15] = target: Cytochrome P450 2C9 (Homo sapiens) (UniProt P11712); test: Cytochrome P450 Family 2 Subfamily C Member 9 (CYP2C9) small molecule antagonists: luciferase reporter qHTS assay (AID 1671198); also: nearly all actives have a fitted effect of over 50% in size; also: potency is read from the fitted curve at half-maximal effect
Sequence of Cytochrome P450 2C9 (Homo sapiens) (P11712 whole entry, looked up): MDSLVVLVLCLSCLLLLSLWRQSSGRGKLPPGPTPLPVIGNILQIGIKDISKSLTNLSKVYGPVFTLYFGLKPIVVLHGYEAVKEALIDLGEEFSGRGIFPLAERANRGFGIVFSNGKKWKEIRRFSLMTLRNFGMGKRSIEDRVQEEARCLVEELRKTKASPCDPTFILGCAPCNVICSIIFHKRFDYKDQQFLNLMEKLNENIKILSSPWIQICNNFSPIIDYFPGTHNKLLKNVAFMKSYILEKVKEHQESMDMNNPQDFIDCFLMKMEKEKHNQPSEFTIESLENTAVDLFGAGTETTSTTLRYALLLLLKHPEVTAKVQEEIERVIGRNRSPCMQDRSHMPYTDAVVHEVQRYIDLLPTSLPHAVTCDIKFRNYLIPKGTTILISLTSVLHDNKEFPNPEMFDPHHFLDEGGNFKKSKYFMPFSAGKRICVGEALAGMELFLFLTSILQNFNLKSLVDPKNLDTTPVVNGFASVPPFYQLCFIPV
How it was run: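 CYP2C9 activity was measured with a P450-Glo proluciferin substrate. Enzyme–substrate mix was held with compound for 10 min at room temperature, then NADPH regeneration solution was added for 1 h at 37C. Luciferin product was read as luminescence.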

Measured: Potency

Brc1ccccc1-c1ccccc1
active: [10] 75.4 µM
not listed: [11] | [12] | [13] | [14] | [15]
inactive: all other assays above

C=CCCCCCCC=C
not listed: [3] | [10] | [12] | [13] | [14] | [15]
inactive: all other assays above

O=C(NO)c1ccccc1
active: [7] 65.3 µM | [12] 29.2 µM | [10] 60.2 µM
inactive: [2] | [4] | [5] | [6] | [11] | [8] | [9]

O=C1NCCN1CCN1CCC(c2cn(-c3ccc(F)cc3)c3ccc(Cl)cc23)CC1
active: [6] 29.8 µM | [8] 26.6 µM | [9] 29.8 µM | [10] 4.36 µM
inactive: [13] | [4] | [5] | [14] | [15]

N#CSCSc1nc2ccccc2s1
active: [6] 19.3 µM | [7] 17.2 µM | [8] 6.86 µM | [12] 7.7 µM | [10] 10 µM | [15] 31.7 µM
inactive: [13] | [3] | [5]

Oc1ccc(-c2ccc(O)cc2)cc1
active: [12] 48.9 µM
not listed: [1] | [6] | [7] | [9] | [10]
inactive: all other assays above

CC1CCCNC1 (centres undefined)
active: [10] 39.1 µM
not listed: [6] | [7] | [12] | [13]
inactive: all other assays above

Cc1ccc(N)cc1O
inactive: [2] | [4] | [5] | [11] | [9]
active: [7] 52.9 µM | [12] 34.4 µM | [10] 3.66 µM | [14] 3.56 µM | [15] 21.8 µM

CN(C)CCCN1c2ccccc2CCc2ccccc21
inactive: [2] | [4] | [5] | [11] | [8]
21.7 µM (active) and inactive: [13]
active: [6] 30.6 µM and 23.7 µM

COc1ccc(-n2nc(CCC(=O)N(C)O)cc2-c2ccc(Cl)cc2)cc1
inactive: [1] | [2] | [3] | [4] | [5] | [11] | [8]
active: [12] 29.8 µM | [10] 15.5 µM | [15] 3.89 µM

Cc1cc(Nc2ccc(O)cc2)ccc1N
inactive: [1] | [2] | [3] | [11]
active: [6] 30.5 µM | [7] 27.2 µM | [8] 21.6 µM | [9] 48.3 µM | [12] 9.64 µM | [10] 39.8 µM | [14] 19.9 µM | [15] 5.62 µM

CCN=C1C=CC(=C(c2ccc(N(CC)CC)cc2)c2ccc(N(CC)CC)cc2)c2ccccc21
active: [1] 27.4 µM | [2] 24.4 µM | [6] 0.682 µM | [7] 0.963 µM | [9] 8.58 µM | [12] 0.0242 µM | [10] 12.6 µM | [14] 17.7 µM | [15] 15.8 µM
inactive: [5] | [11] | [8]

From PubChem BioAssay (Tox21)
